# Key:
# Assay in all cases: thermal shift delta Tm vs DMSO control; higher = stronger stabilization (binding)
# Conditions in all cases: 12.5 µM; protein concentration 2 µM
# LOC_OS04G57630-cb004 = system: LOC_OS04G57630-cb004
# How it was run: (§1)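 Rice kinase domain constructs were expressed in E. coli, purified, and tested by differential scanning fluorimetry with compound added in DMSO. Each well of a 96-well plate held 19.5 μl of 2 μM kinase in 100 mM potassium phosphate pH 7.5, 150 mM NaCl, 10% glycerol and 5 × SYPRO Orange, and fluorescence was read from 25°C to 95°C at 0.05°C/s. The melting temperature shift is the mean of triplicates, taken against protein with DMSO alone after Boltzmann fitting.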
# LOC_OS05G07850-cb002 = system: LOC_OS05G07850-cb002
# How it was run: as §1
# LOC_OS05G16824-cb004 = system: LOC_OS05G16824-cb004
# How it was run: as §1
# LOC_OS05G28520-cb001 = system: LOC_OS05G28520-cb001
# How it was run: as §1
# LOC_OS05G30820-cb001 = system: LOC_OS05G30820-cb001
# How it was run: as §1
# LOC_OS05G43570-cb004 = system: LOC_OS05G43570-cb004
# How it was run: as §1
# LOC_OS06G16330-cb003 = system: LOC_OS06G16330-cb003
# How it was run: as §1
# LOC_OS06G22820-cb001 = system: T1, LOC_OS06G22820-cb001
# T1 sequence (whole entry): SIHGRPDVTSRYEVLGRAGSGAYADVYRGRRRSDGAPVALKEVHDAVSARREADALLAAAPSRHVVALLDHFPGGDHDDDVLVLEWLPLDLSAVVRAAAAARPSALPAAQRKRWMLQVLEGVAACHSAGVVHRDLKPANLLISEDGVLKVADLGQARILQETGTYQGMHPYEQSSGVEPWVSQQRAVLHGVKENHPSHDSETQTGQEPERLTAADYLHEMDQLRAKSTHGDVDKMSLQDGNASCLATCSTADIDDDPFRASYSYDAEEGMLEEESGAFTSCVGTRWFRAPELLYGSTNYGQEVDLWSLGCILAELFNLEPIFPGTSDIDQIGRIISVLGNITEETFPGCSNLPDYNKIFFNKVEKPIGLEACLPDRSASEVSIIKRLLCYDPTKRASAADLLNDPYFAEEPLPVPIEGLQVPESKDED
# How it was run: as §1
# LOC_OS07G06570-cb004 = system: LOC_OS07G06570-cb004
# How it was run: as §1
# LOC_OS07G07230-cb001 = system: LOC_OS07G07230-cb001
# How it was run: as §1
# LOC_OS06G16330-cb003, sequence (as listed by the source): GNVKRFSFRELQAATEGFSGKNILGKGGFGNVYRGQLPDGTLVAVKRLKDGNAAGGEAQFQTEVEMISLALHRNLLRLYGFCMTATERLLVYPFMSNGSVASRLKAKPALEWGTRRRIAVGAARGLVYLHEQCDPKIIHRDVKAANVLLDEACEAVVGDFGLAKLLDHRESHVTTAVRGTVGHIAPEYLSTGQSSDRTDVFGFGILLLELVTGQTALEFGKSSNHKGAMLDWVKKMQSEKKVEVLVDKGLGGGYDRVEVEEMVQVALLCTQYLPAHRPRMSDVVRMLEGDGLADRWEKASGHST
SMILES,thermal shift delta Tm (LOC_OS04G57630-cb004) [°C],thermal shift delta Tm (LOC_OS05G07850-cb002) [°C],thermal shift delta Tm (LOC_OS05G16824-cb004) [°C],thermal shift delta Tm (LOC_OS05G28520-cb001) [°C],thermal shift delta Tm (LOC_OS05G30820-cb001) [°C],thermal shift delta Tm (LOC_OS05G43570-cb004) [°C],thermal shift delta Tm (LOC_OS06G16330-cb003) [°C],thermal shift delta Tm (LOC_OS06G22820-cb001) [°C],thermal shift delta Tm (LOC_OS07G06570-cb004) [°C],thermal shift delta Tm (LOC_OS07G07230-cb001) [°C]
COc1cc(CCc2cc(NC(=O)c3ccc(N4CC(C)NC(C)C4)cc3)n[nH]2)cc(OC)c1 (stereo not given),2.33,3.41,4.73,6.65,0.59,0.4,2.54,0.35,0,-0.08
CCN1/C(=C/C(C)=O)Sc2ccc(OC)cc21,-0.02,2.71,0.06,0.32,0.33,0.34,-0.18,0.54,0.57,0.23
COc1ccc(COc2cc3oc(=O)c4cc(C(C)O)ccc4c3cc2OC)cc1 (stereo not given) [Palomid 529 (P529)],0.55,0.39,-3.05,0.84,0.78,0.66,0.23,0.68,0.97,0.03
Cc1ccc(NC(=O)c2ccc(CN3CCN(C)CC3)cc2)cc1Nc1nccc(-c2cccnc2)n1 [Imatinib (STI571)],0.39,2.43,-0.13,0.71,0.5,0.23,0.3,0.22,1.37,0.97
Cc1ccc2nc(NCCN)c3ncc(C)n3c2c1,-0.03,0.79,-0.92,0.44,0.61,0.49,0.49,0.81,1.79,0.68
O=C(NCCO)c1cccc(-c2cc(Nc3ccc(OC(F)(F)F)cc3)ncn2)c1,-0.03,1.54,0.97,-0.03,0.29,0.15,1.76,0.84,0.21,-0.33
CS(=O)(=O)CCNCc1ccc(-c2ccc3ncnc(Nc4ccc(OCc5cccc(F)c5)c(Cl)c4)c3c2)o1,-0.1,1.34,-0.68,0.97,0.44,0.61,-0.63,1.04,0.83,0.48
CC(C)=CC[C@@H](O)C1=CC(=O)c2c(O)ccc(O)c2C1=O [Shikonin],-1.93,-1.47,-0.18,1.58,0.18,0.09,-1.68,-0.26,7.3,0.21

# — the supplement of paper PMC9694430
